# Source: PubChem BioAssay (NCATS)
# Where “and” joins values, the source holds several entries; their conditions need not be identical. Equal values may be shown once. Records with an inconclusive call do not appear. Where a call stands in place of a potency, no number is given. Calls of active or inactive are those of the source. Calls come from the whole dose curve; as a rule, active = well fitted curve in the direction sought with a large enough effect; inconclusive = small, poorly fitted or top-dose-only effect, or another doubt; inactive = no such curve, though single readings can be large; an effect the other way counts as inactive or inconclusive.
# Legend:
# [1] = qHTS of pediatric cancer cell lines to identify multiple opportunities for drug repurposing: Primary screen for BT-12 cells (AID 1347101); note: nearly all actives have a fitted effect of over 25% in size
# How it was run: (§1)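 Cells (500-1,000/well) rested 5 h, then received compounds for 48 h; metabolically active cells were measured by CellTiter-Glo luminescence. Final concentrations spanned up to 46 µM (MIPE, 11-point) or 0.59 nM-46 µM (NPC, 8-point) in primary screens, 11-point in follow-ups.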
# [2] = qHTS of pediatric cancer cell lines to identify multiple opportunities for drug repurposing: Primary screen for OHS-50 cells (AID 1347103); note: nearly all actives have a fitted effect of over 40% in size
# How it was run: as §1
# [3] = qHTS of pediatric cancer cell lines to identify multiple opportunities for drug repurposing: Primary screen for MG 63 (6-TG R) cells (AID 1347105); note: nearly all actives have a fitted effect of over 50% in size
# How it was run: (§2)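 Primary screen of approved and investigational compounds on cells in growth media at 37 degrees C, 5% CO2. MIPE set at 11-point and NPC set at 8-point dilutions; viability scored by ATP-based luminescence at 48 hours.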
# [4] = qHTS of pediatric cancer cell lines to identify multiple opportunities for drug repurposing: Primary screen for Rh30 cells (AID 1347107); note: nearly all actives have a fitted effect of over 75% in size
# How it was run: as §1
# [5] = qHTS of pediatric cancer cell lines to identify multiple opportunities for drug repurposing: Primary screen for Rh41 cells (AID 1347108); note: nearly all actives have a fitted effect of over 70% in size
# How it was run: as §2
# [6] = qHTS of pediatric cancer cell lines to identify multiple opportunities for drug repurposing: Confirmatory screen for NB1643 cells (AID 1347109); note: nearly all actives have a fitted effect of over 45% in size
# How it was run: as §1
# [7] = qHTS of pediatric cancer cell lines to identify multiple opportunities for drug repurposing: Confirmatory screen for A673 cells (AID 1347110);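 note: cells exposed to compound for 48 h before the viability read; nearly all actives have a fitted effect of over 65% in size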
# How it was run: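 Cells plated at 500-1,000/well were treated five hours later with multi-point dilutions up to 46 µM final. After two days, CellTiter-Glo was added and luminescence read.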
# [8] = qHTS of pediatric cancer cell lines to identify multiple opportunities for drug repurposing: Primary screen for RD cells (AID 1347104); note: nearly all actives have a fitted effect of over 55% in size
# How it was run: as §2
# [9] = qHTS of pediatric cancer cell lines to identify multiple opportunities for drug repurposing: Primary screen for control Hh wild type fibroblast cells (AID 1347106); note: nearly all actives have a fitted effect of over 55% in size
# How it was run: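 Viability after 48 h compound treatment at 37C, 500-1,000 cells/well, read as ATP luminescence with CellTiter-Glo. Primary screens used 11-point (MIPE, 0.78 nM-46 µM) or 8-point (NPC, 0.59 nM-46 µM) final concentrations; follow-up screens used 11-point dilutions.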
# Potency is the fitted concentration of half-maximal effect.
Structure (SMILES),Potency [1],Potency [2],Potency [3],Potency [4],Potency [5],Potency [6],Potency [7],Potency [8],Potency [9]
NC1=N[C@@]2(c3cc(NC(=O)c4ccc(F)cn4)ccc3F)COC[C@@H]2CS1,0.153 µM (active),0.137 µM (active),23.5 µM (active),inactive,18.7 µM (active),inactive,inactive,–,–
O=C(O)c1ccc(-c2cc3cccnc3c(-c3ccc4nonc4c3)n2)cc1,27.3 µM (active),27.3 µM (active),–,inactive,–,–,0.928 µM (active),26.4 µM (active),inactive
O=c1c(-c2ccc(O)cc2)coc2cc(O[C@@H]3O[C@H](CO)[C@H](O)[C@H](O)[C@H]3O)ccc12,inactive,inactive,–,inactive,inactive,–,–,inactive,inactive
CC[C@]1(O)C[C@@H]2CN(CCc3c([nH]c4ccccc34)[C@@](C(=O)OC)(c3cc4c(cc3OC)N(C)[C@H]3[C@@](O)(C(=O)OC)[C@H](OC(C)=O)[C@]5(CC)C=CCN6CC[C@]43[C@@H]65)C2)C1,43.7 nM (active) and 347 nM (active),30.9 nM (active) and 138 nM (active),–,inactive,–,1.31 µM (active),32.9 nM (active) and 36.9 nM (active),21.1 nM (active) and 211 nM (active),–
CC(C)(C)Cn1c(N)nc2ccc(-c3[nH]c(C(C)(C)C)nc3-c3ccc(F)cc3)nc21,27.3 µM (active),30.6 µM (active),–,20.9 µM (active),18.7 µM (active),–,–,20.9 µM (active),inactive
Cc1ccc(C(=O)Nc2cccc(C(F)(F)F)c2)cc1Nc1nc(-c2cccnc2)nc2c1cnn2C,24.3 µM (active),21.7 µM (active),18.7 µM (active),18.7 µM (active),18.7 µM (active),–,–,14.8 µM (active),inactive
OC[C@@H](O)[C@H](O)[C@H](O)[C@@H](O)CO,inactive,inactive,inactive,inactive,inactive,–,–,inactive,inactive
COc1cccc2c1CCCC2CCCN1CCN(C2CCCCC2)CC1 (centres undefined),24.3 µM (active),19.3 µM (active),–,–,–,–,–,26.4 µM (active),inactive
O=C(NCCN1CCOCC1)c1ccc(Cl)cc1,inactive,inactive,–,inactive,inactive,–,–,inactive,inactive
CN[C@@H](C)C(=O)N[C@H]1CN(C(=O)CC(C)C)CC[C@H]2CC[C@@H](C(=O)NC(c3ccccc3)c3ccccc3)N2C1=O,0.485 µM (active),0.243 µM (active),–,inactive,–,inactive,–,–,inactive
COc1ccc(C2Sc3ccccc3N(CCN(C)C)C(=O)C2OC(C)=O)cc1 (centres undefined),inactive,inactive,inactive,inactive,inactive,–,–,inactive,inactive
O=C(CCc1ccc(O)cc1)c1c(O)cc(O)cc1O[C@@H]1O[C@H](CO)[C@H](O)[C@H](O)[C@H]1O,inactive,inactive,–,inactive,inactive,–,–,inactive,inactive
COCCOc1nc(-c2ccc(Cl)c(Cl)c2)n(-c2ccc(NC(=O)CCl)cc2)n1,5.44 µM (active),6.11 µM (active),–,–,–,–,–,–,inactive
CC(=O)Oc1cc2c(s1)CCN(C(C(=O)C1CC1)c1ccccc1F)C2 (centres undefined),3.06 µM (active),1.37 µM (active),–,inactive,–,inactive,1.04 µM (active),inactive,inactive
CC(C)(C(=O)NCC(F)(F)C(F)(F)F)C(=O)N[C@@H]1C(=O)Nc2ccccc2-c2ccccc21,1.09 µM (active),1.53 µM (active),–,–,–,inactive,inactive,–,inactive
CC(C)NCC(O)COc1cccc2[nH]ccc12 (centres undefined),inactive,inactive,–,inactive,inactive,–,–,inactive,inactive
N[C@H](CSC(c1ccccc1)(c1ccccc1)c1ccccc1)C(=O)O,27.3 µM (active),6.11 µM (active),–,inactive,inactive,–,–,–,inactive
CC[C@H]1OC(=O)[C@H](C)[C@@H](O[C@H]2C[C@@](C)(OC)[C@@H](O)[C@H](C)O2)[C@H](C)[C@@H](O[C@@H]2O[C@H](C)C[C@H](N(C)C)[C@@H]2O)[C@](C)(O)C[C@@H](C)CN(C)[C@H](C)[C@@H](O)[C@]1(C)O,inactive,inactive,–,inactive,inactive,–,–,–,inactive
CC1(C)CCC(CN2CCN(c3ccc(C(=O)NS(=O)(=O)c4ccc(NCC5CCOCC5)c([N+](=O)[O-])c4)c(Oc4cnc5[nH]ccc5c4)c3)CC2)=C(c2ccc(Cl)cc2)C1,30.6 µM (active),15.3 µM (active),11.8 µM (active),–,18.7 µM (active),0.261 µM (active),–,18.7 µM (active),inactive
NS(=O)(=O)c1ccc(NC2=CC(=O)c3ccccc3C2=O)cc1,1.09 µM (active),inactive,inactive,inactive,inactive,–,–,–,inactive
CO[C@H]1C[C@@H]2CC[C@@H](C)[C@@](O)(O2)C(=O)C(=O)N2CCCC[C@@H]2C(=O)O[C@H]([C@@H](C)C[C@@H]2CC[C@H](O)[C@H](OC)C2)CC(=O)[C@H](C)C=C(C)[C@@H](O)[C@@H](OC)C(=O)[C@H](C)C[C@H](C)C=CC=CC=C1C,9.68 µM (active),–,inactive,inactive,–,–,–,inactive,inactive
CCn1c(C(=O)N(C2CC2)C2CC2)cc2c3c(ncn3C)c(Nc3cc(C)n(C)n3)nc21,inactive,–,inactive,–,–,–,–,inactive,–
O=C1C(Cl)=C(NCCN2CCOCC2)C(=O)c2ncccc21,3.43 µM (active),9.68 µM (active),18.7 µM (active),8.33 µM (active),4.69 µM (active),4.14 µM (active),2.08 µM (active),5.9 µM (active),11.8 µM (active)
